Results as given in PubChem BioAssay AID651595 (National Center for Advancing Translational Sciences (NCATS), 2012).
Among all 1,100 compounds or so, fewer than 10 were called active. Roughly 6% stayed inconclusive and do not appear here. Only a sample is shown. A number with no mark means an inactive call. Calls follow the shape of the dose curve; as a rule, active = well fitted cell-killing curve with a large enough effect; inconclusive = small, poorly fitted or top-dose-only effect; inactive = flat fitted curve, though single readings scatter.

Experiment: qHTS of Nrf2 Activators: Hit Validation in Cytotox Assay;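 also: compound exposure lasted 24 hours before the ATP readout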; as to activity change, negative = cytotoxicity: 0% is about no effect
Details: Cell viability counter-screen for Nrf2 activator hits; series mostly up to 46.1 µM; activity change, negative = cytotoxicity: at the top concentration
Description: Many diseases have some form of oxidative stress injury and ties to inflammation, causing a host of problems for the patient. The antioxidant response element (ARE) plays an important role in alleviating the harmful effects of oxidative stress. The antioxidant response element (ARE) is a transcriptional regulatory element involved in the activation of genes coding for a number of antioxidant proteins and detoxifying enzymes. These enzymes work in concert to protect tissues from oxidative insults and chemical toxicities in human hepatocytes and immune cells. The protective effects of ARE activation are primarily triggered through Nrf2 (NF-E2-related factor) binding to and activating AREs. It is known that Nrf2 controls the production of over 250 antioxidant and detoxification proteins (Hu et al., 2006), thereby protecting tissues by increasing cellular antioxidant content and suppressing inflammatory signaling pathways. The transcription factor Nrf2 is a central link between oxidative chemicals, such as phenolic antioxidants and electrophilic compounds, and the activation of ARE. Nrf2 levels are constitutively low as a consequence of its interaction with Keap1, which targets its degradation (Zipper and Mulcahy, 2002). Electrophiles react with key cysteine residues in Keap1, releasing Nrf2 and allowing its translocation to the nucleus. Once within the nucleus, Nrf2 complexes with coactivators such as p300, and binds to the AREs to induce gene transcription of cytoprotective enzymes, resulting in the prevention of toxicity. Activation of Nrf2 protects tissues by increasing cellular antioxidant content and suppressing inflammatory signaling pathways. Identifying novel and potent Nrf2 activators by using the AREc32 cell line to detect ARE activation by small molecules will lead to the identification and development of probes to study protective pathways in multiple tissues. These specific probes are essential to study the ARE pathway, and eventually to determine whether this pathway does activate genes that could protect against a host of diseases, including cardiovascular diseases, obesity, diabetes, Alzheimer's, and Parkinson's disease.
This project's aim is to identify novel and potent Nrf2 activators by using the AREc32 cell line to detect ARE activation by small molecules, which will lead to the identification and development of probes to study the ARE pathway. Cytotoxic compounds are flagged as active, and inactivity is desired in this assay.
NIH Chemical Genomics Center [NCGC]
NIH Molecular Libraries Probe Centers Network [MLPCN]
Assay Submitter (PI): Curtis Klaassen, University of Kansas Medical Center
Cell viability after compound treatment was measured using a luciferase-coupled ATP quantitation assay (CellTiter-Glo, Promega) in AREc32_fluc cells. The change of intracellular ATP content indicates the number of metabolically competent cells after compound treatment. AREc32_fluc cells were harvested from T225 flask and resuspended in phenol red free OPTI-MEM medium with 5% FBS. Then 5 microL of 200,000 cells/ml resuspended cells was dispensed into each well of white, solid bottom, 1536-well tissue culture-treated plates using a Multidrop Combi dispenser. After overnight culture at 37 degrees C with 5% CO2, a total of 23 nL of compounds at 7 selected concentrations from the cherry pick or positive control (40 uM stock of CDDO-IM and 2 mM of tBHQ) in DMSO was transferred to each well of the assay plate using a pintool (Kalypsys, San Diego, CA), and the plates were further incubated at 37 degrees C with 5% CO2 for 24 hours. After that, 4 microL of CellTilter-GloTM luminescent substrate mix (Promega) was added to each well. The plate was incubated at room temperature for 30 minutes. The plates were measured on a ViewLux plate reader (PerkinElmer) with clear filter.
Potency is read from the fitted curve at half-maximal effect.

Structure (SMILES)	activity change, negative = cytotoxicity [%]	Potency
Cc1ccccc1OCC(=O)Nc1ccccc1CO	11.9	
N#Cc1cnc2cc(-c3ccccc3)nn2c1N	9.63	
O=C(NCC1CCCO1)c1ccc([N+](=O)[O-])o1 (centres undefined)	-12.8	
CC(=O)Nc1ccc(N=Nc2ccccc2)cc1[N+](=O)[O-]	-3.62	
O=C(Nc1ccccc1F)c1cc(-c2ccco2)nc2ccccc12	9.87	
O=c1[nH]c(/C=C/c2ccccc2[N+](=O)[O-])nc2ccccc12	0.48	
Cc1cc(C)c(C#N)c(SCC(=O)c2cccs2)n1	3.09	
CCc1c(C)sc(NC(=O)c2ccco2)c1C#N	12.1	
Cc1nn2c(-c3ccccc3)nnc2c2ccccc12	2.1	
CC(C)c1ccc(NC(=O)c2sccc2-n2cccc2)cc1	-13.6	
O=C(NC(=S)Nc1cnc2ccccc2c1)c1ccccc1	-0.119	
C=C(NC(=O)C(=C)NC(=O)c1csc(C2=NC3c4csc(n4)C4NC(=O)c5csc(n5)C(C(C)(O)C(C)O)NC(=O)C5CSC(=N5)/C(=C/C)NC(=O)C(C(C)O)NC(=O)c5csc(n5)C3(CC2)NC(=O)C(C)NC(=O)C(=C)NC(=O)C(=C)NC(=O)C(C(C)C)NC2C=Cc3c(C(C)O)cc(nc3C2O)C(=O)OC4C)n1)C(N)=O (centres undefined)	-14.5	
O=C(NC(=S)Nc1ccccc1O)c1ccccc1Cl	8.07	
CCCn1c(-c2cccs2)nc2nc3ccccc3nc21	5.71	
N#C/C(=C(/O)c1ccco1)c1nc2ccccc2[nH]1	-1.76	
O=c1[nH]c(SCc2cccc([N+](=O)[O-])c2)nc2[nH]ncc12	0.58	
Cn1c(/N=C(\N)c2ccccc2)nc2ccccc21	-3.63	
CCNc1ccc(-c2nc(-c3ccco3)no2)cc1[N+](=O)[O-]	4.03	
Cc1ccc(C)c(/C=N/Nc2ccccn2)c1	9.8	
CC(=O)Nc1cc(-c2ccsc2)cn2c(-c3ccc(F)cc3)cnc12	-5.25	
COc1ccc(O)c(-c2cc(-c3ccccc3Cl)[nH]n2)c1	-8.44	
O=C(Nc1cccc([N+](=O)[O-])c1)c1[nH]ncc1Cl	-11.2	
CC(=O)c1sc2nc(-c3cccs3)cc(C(F)(F)F)c2c1N	-2.42	
Cc1cc(C)c2c(N)c(C(=O)c3ccc(Br)cc3)oc2n1	-19.8	

Structure (SMILES)	activity change, negative = cytotoxicity [%]	Potency
O=C(NCc1ccco1)c1ccccc1-c1nc(-c2ccc(F)cc2)no1	2.78	
c1ccc(C2=Nn3c(nnc3-c3ccco3)SC2)cc1	6.11	
C/C(=N/NC(=O)CNC(=O)/C=C/c1ccco1)c1ccc(Cl)cc1	-4.27	
O=[N+]([O-])c1ccc(/C=N/Nc2ccc3ccccc3c2)o1	-19.5	
O=c1[nH]c(O)c(/C=C2\C=Nc3ccc(Br)cc32)[nH]1	8.92	
COc1ccc(Cl)cc1-c1nc(-c2ccncc2)no1	0.603	
O=C(Nc1ccccc1C(=O)NCCc1ccccc1)c1ccco1	5.2	
Cc1ccc([N+](=O)[O-])c(OCc2ncc(Cl)n2C)c1	-2.21	
COc1ccc(Cl)cc1C(=O)O/N=C(\N)c1ccccn1	-3.19	
O=C1Nc2ccccc2SC1=Cc1ccccc1	1.37	
S=c1[nH]nc(-c2ccco2)n1/N=C/c1cccc(Cl)c1Cl	3.26	
O=c1oc2ccc(Cl)cc2nc1/C=C(\O)c1cccs1	-4.12	
O=C(Nc1ccc(F)cc1)c1nsc(Cl)c1Cl	1.43	
Cc1ccccc1NC(=O)/C(C#N)=C/c1ccsc1	0.178	
CC(=O)c1cccc(NC(=O)c2cc(Cl)sc2Cl)c1	2.61	
COc1ccc(C(C#N)=C2C=CC(=NO)C=C2)cc1	-1.04	
O=C(CSc1nc2c(sc3ccccc32)c(=O)n1-c1ccccc1)NCc1ccco1	2.64	
Cc1cc(SCC(=O)c2cccs2)nc2ccccc12	-9.71	
Cn1c(N/N=C/c2cccs2)cc(=O)n(C)c1=O	1.17	
CCN(C(=O)Cn1nnc2sc(-c3ccccc3)cc2c1=O)c1cccc(C)c1	-9.78	
CS(=O)(=O)c1ccc2nc(NC(=O)CCS(=O)(=O)c3ccccc3)sc2c1	11.9	
COC(=O)c1ccc2nc(-c3cccc(Br)c3)c(Cc3ccccc3OC)n2c1	-1.22	
Cc1ccc(NC(=O)COCc2cc(-c3cccs3)on2)cc1Cl	5.1	
Brc1cc(Br)c2nc(-c3cccs3)ccc2c1	5.71	

Structure (SMILES)	activity change, negative = cytotoxicity [%]	Potency
O=C(NC(=S)Nc1cc([N+](=O)[O-])ccc1Cl)c1ccccc1	2.33	
CCOC(=O)c1ccccc1N/C=C/C(=O)c1ccccc1	1.71	
S=c1[nH]nc(-c2ccncc2)n1/N=C/C=C/c1ccco1	6.05	
Cc1ccc(-c2nc(NCc3ccco3)c3ccccc3n2)cc1	-1.85	
S=c1nc(-c2ccccc2)[nH]c2ccc(Br)cc12	8.86	
c1ccc2c(c1)nnn2-c1ncnc2sccc12	3.73	
Cc1ccc(Cn2c(/C=C/c3ccco3)nc3ccccc32)cc1	-21.8	
O=C(Nc1nccc(-c2cccs2)n1)c1cccs1	-1.81	
O=Cc1c(NCc2ccco2)nc2ccccn2c1=O	7.6	
Nc1nonc1N/N=C/c1c(O)ccc2ccccc12	8.84	
COc1ccc2oc3cc(Cl)ccc3c(=O)c2c1	-1.78	
NC(=S)NN=C1CSSC1	-21.6	
O=[N+]([O-])c1ccc(SCc2ccco2)cc1N1CCOCC1	-8.19	
COc1ccc(-c2nnc3c4ccccc4c(C)nn23)cc1	4.5	
Cc1cc(NC(=O)c2ccccc2)nc2c1c(=O)oc1ccccc12	1.23	
O=C(Nc1cc(-c2nc3ncccc3o2)ccc1Cl)c1ccco1	11	
Brc1ccc(-c2csc(N/N=C/c3ccco3)n2)cc1	8.79	
Clc1nc2sccn2c1/C=N/n1cnc2ccccc21	6.23	
Cc1ccc(O)c(NC(=O)c2cccc(NC(=O)c3ccco3)c2)c1	2.1	
CCOC(=O)c1sc(NC(=O)c2ccccc2F)c(C(N)=O)c1C	7.14	
N#C/C(=C\c1ccccc1)c1ccccn1	-2.49	
Cc1ccc(-c2cc(C(F)(F)F)c(C#N)c(SCCC#N)n2)o1	6.99	
Cc1ccc(-c2nc3cccnc3s2)cc1NC(=O)c1ccco1	-5.81	
CC(=NNc1ccc2ccccc2n1)c1ccccc1O	-19.7	

Structure (SMILES)	activity change, negative = cytotoxicity [%]	Potency
CN(C)CCN(C(=O)/C=C/c1cccs1)c1nc2ccc(F)cc2s1	-13.7	
Clc1ccccc1NN=Cc1ccccn1	1.21	
c1ccc(-c2cnc(-c3ccccc3)nn2)cc1	-0.44	
O=c1nc2c(-c3ccccc3F)n[nH]n2c2ccccc12	-3.43	
Fc1ccc2nc(Nc3nc4c(F)cc(F)cc4s3)sc2c1	-20.6	
N#C/C(=C\c1ccc([N+](=O)[O-])o1)c1nc2ccccc2[nH]1		20.6 µM (active)
Clc1ccccc1C=NNc1ccccn1	0.451	
N#Cc1cccn1-c1nccc(-c2cccs2)n1	6.19	
O=C(Nc1cc2nn(-c3ccccc3)nc2cc1Cl)c1ccco1	5.66	
CCOC(=O)c1c(NC(=O)/C=C/c2ccc(C)o2)sc(C)c1C	4.84	
NC(=O)c1oc2ccccc2c1NC(=O)c1ccccc1	1.78	
N/C(=N\OC(=O)c1ccco1)c1cccc(Br)c1	3.8	
COc1ccccc1NC(=O)/C=C\c1ccco1	2.45	
O=[N+]([O-])c1ccc(NN=Cc2ccco2)nc1	10.9	
Cn1c(SCC(=O)N/N=C/C=C\c2ccco2)nc2ccccc21	2.39	
O=C(Cn1ncc(Cl)c(Cl)c1=O)NC1CCS(=O)(=O)C1 (centres undefined)	8.46	
Cc1nn2c(-c3ccco3)nnc2c2ccccc12	6.15	
O=C(Oc1cccc(-c2cnc3ccccc3n2)c1)c1ccco1	-1.91	
Cc1nn(-c2ccc3ccccc3c2)c(=O)c2ccccc12	4.52	
O=[N+]([O-])c1ccc(Cl)cc1N/N=C/c1ccncc1	6.03	
N#C/C(=C(/O)c1ccc(Br)s1)c1nc2ccccc2[nH]1	-1.87	
C#CCSc1nc(-c2ccccc2)cc(C(F)(F)F)c1C#N	5.58	
COC(=O)C1=C(C)NC(=O)/C1=C\c1ccco1	-7.1	
O=C(Nc1ccccc1)N1CCn2c1nc1ccccc12	2.76	

Structure (SMILES)	activity change, negative = cytotoxicity [%]	Potency
Cc1nc(-c2ccccn2)sc1C(=O)Nc1ccc(F)cc1	7.45	
OCC1OC(n2cnc3c(NCc4ccccc4O)ncnc32)C(O)C1O (centres undefined)		5.17 µM (active)
O=C(/C=C/Nc1ccc(F)c(Cl)c1)c1ccco1	-0.863	
O=C(Nc1nnc(-c2cccs2)s1)c1cccc(F)c1	7.96	
O=C(CSc1ccc(-c2ccco2)nn1)N1CCCC1	3.86	
O=C1C(Cl)=C(N2CCN(c3ccccc3[N+](=O)[O-])CC2)C(=O)c2ccccc21		18.4 µM (active)
COC(=O)c1ccc2nc(-c3ccc(F)cc3)c(CC3CCCCC3)n2c1	-1.86	
COc1ccc(Cl)cc1NC(=O)C1COc2ccccc2O1 (centres undefined)	4.89	
O=C(CSc1ccc(-c2ccco2)nn1)N1CCCCCC1	0.45	
COc1ccc(/C(N)=N/OC(=O)c2cccc([N+](=O)[O-])c2)cc1	-1.04	
Cc1cc(=O)n2nc(-c3ccccc3)sc2c1C#N	1.07	
Clc1ccc(C=Cc2ccccn2)cc1	1.25	
O=C1COc2ccc(C(=O)COC(=O)/C=C/c3ccco3)cc2N1	-0.414	
CC(C)C(=O)Nc1nnc(-c2ccco2)s1	6.12	
N/C(=N\OC(=O)c1cc(Cl)ccc1Cl)c1cccnc1	-4.62	
O=C(c1nn2c(C(F)(F)F)cc(-c3ccco3)nc2c1Br)N1CCCc2ccccc21	-15	
CCOC(=O)N1CCc2c(sc3c2C(=O)NC(c2ccccc2)N3)C1 (centres undefined)	-11.2	
COc1ccc(OC)c(C=C2CCc3ccccc3C2=O)c1	1.45	
O=C(Nc1nc(=O)c2ccccc2s1)c1ccccc1	-18.4	
O=c1oc2ccccc2nc1/C=C(\O)c1ccc(Br)cc1	-1.91	
CCn1c(SCC(=O)N/N=C/C=C/c2ccco2)nc2ccccc21	-2.98	
Cc1cccc(NC(=O)Nc2ccccc2[N+](=O)[O-])n1	5.2	
CC(=O)c1ccccc1NC(=O)COC(=O)/C=C/c1ccc(C)o1	11.2	
